Bioassay records (PubChem BioAssay)
This excerpt belongs to a sample that is enriched for hits.
NOMO-1 viab: NOMO-1 AML cell viability reduction, primary screen, STK33 inhibitor project, CellTiter-Glo luminescence; NOMO-1 AML viability, 72 h; inhibition, % (concentration not given with the values); actives 7.5% (n = 37,000); AID 2330, 2010; in the data active = inhibition above about 80%; inconclusive = no clear call, values can overlap the other calls
U2OS ROS induce: ROS inducers in U2OS cancer cells, primary screen, cell-based, H2DCF-DA fluorescence | U2OS ROS induction | ROS induction (% of piperlongumine), % at 10 µM | actives 2% (n = 46,000) | AID 624156, 2012; in the data active = ROS induction above about 79%, passing the limit was not always enough; inconclusive = no clear call, values can overlap the other calls;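 note: 0% = DMSO vehicle median and 100% = reference compound median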
The depositor's hits bear a star; ? = inconclusive; · = no result shown.

SMILES	NOMO-1 viab	U2OS ROS induce
C[C@@H]1CN([C@@H](C)CO)C(=O)CCCn2cc(nn2)CO[C@@H]1CN(C)S(=O)(=O)c1cn(C)cn1	·	-16.2
C[C@@H]1CN([C@H](C)CO)C(=O)c2cc(NC(=O)Nc3ccc(C(F)(F)F)cc3)ccc2O[C@H]1CN(C)Cc1ccc(Oc2ccccc2)cc1	58.4	5.5
COC(=O)C(CC#Cc1ccc2c(c1)[C@]1(C(=O)N2)[C@H](c2ccccc2OCCO)N2[C@H](c3ccccc3)[C@H](c3ccccc3)OC(=O)[C@H]2[C@@H]1C(=O)N1CCc2cc(OC)c(OC)cc2C1)C(=O)OC	·	174.9*
CC(C)(C)NC(=O)Cc1ccc(Br)cc1	·	-8.3
Cc1ccc(S(=O)(=O)Nc2ccc3c(c2)C(=O)N([C@H](C)CO)C[C@H](C)[C@H](CN(C)C(=O)c2ccccc2)OCCCC[C@@H](C)O3)cc1	40.7	8.9
CCOc1ccc(NC(=S)NC(c2ccccc2)c2ccccc2)cc1	·	11.4
Cc1ccc(OCC(=O)Nc2cc(C(F)(F)F)ccc2N2CCOCC2)c(C)c1	67.7	-3.4
C=CCNC(=O)[C@H]1[C@@H]2C(=O)O[C@@H](c3ccccc3)[C@@H](c3ccccc3)N2[C@@H](c2ccc(O)cc2)[C@]12C(=O)Nc1ccc(C#CCCO)cc12	·	-11.5
Cc1cc[n+](Cc2ccccn2)c(N)c1	8.5	-8.5
C[C@H](CO)N1C[C@H](C)[C@@H](CN(C)C(=O)Nc2ccccc2)Oc2ccc(NC(=O)Nc3cccc4ccccc34)cc2C1=O	-5.7	5.2
Cc1cccc(CN2C(=O)c3ccccc3Sc3ccc(C(=O)NC(C)C)cc32)c1	·	2.0
Oc1c(C(Nc2cccnc2)c2ccccc2F)ccc2cccnc12 (stereo not drawn)	115.7*	·
COc1ccc(NC(=O)Nc2cccc3c2O[C@@H](CN(C)Cc2ccc(Oc4ccccc4)cc2)[C@@H](C)CN([C@@H](C)CO)C3=O)cc1	68.2	36.7
Cc1ccc(S(=O)(=O)Nc2ccc3c(c2)C(=O)N([C@H](C)CO)C[C@@H](C)[C@H](CN(C)S(=O)(=O)c2cccs2)O3)cc1	-6.1	-14.0
Cc1ccc(S(=O)(=O)N(C)C[C@@H]2OCCCC[C@@H](C)Oc3ccc(NC(=O)Nc4ccc(C(F)(F)F)cc4)cc3C(=O)N([C@H](C)CO)C[C@@H]2C)cc1	52.5	10.1
Cc1oc2c(c1C(=O)N1CCC(C)CC1)C(=O)c1ccccc1C2=O	113.1*	21.4
COc1ccc(S(=O)(=O)N(C)C[C@@H]2OCCCC[C@@H](C)Oc3ccc(NS(=O)(=O)c4ccccc4)cc3C(=O)N([C@H](C)CO)C[C@@H]2C)cc1	30.0	?
C[C@@H]1CN([C@H](C)CO)C(=O)c2cc(NS(=O)(=O)c3cccs3)ccc2O[C@H]1CN(C)S(=O)(=O)c1ccc(Cl)cc1	-9.5	-20.0
C[C@@H]1CN([C@H](C)CO)C(=O)Cc2cc(NC(=O)CCC(F)(F)F)ccc2O[C@H]1CN(C)Cc1ccccc1	-5.1	5.0
COc1ccc(-c2nc3ccccc3n2CCc2ccccc2)cc1OC	·	-1.9
C[C@H]1CN([C@@H](C)CO)C(=O)c2cc(NC(=O)NC3CCCCC3)ccc2O[C@H]1CN(C)Cc1ccc(Cl)c(Cl)c1	20.9	-12.8
CCCN1C(=O)C(O)(CC(=O)c2ccc(OC)c([N+](=O)[O-])c2)c2ccccc21 (stereo not drawn)	117.9*	·
Cc1ccc(S(=O)(=O)Nc2ccc3c(c2)C(=O)N([C@H](C)CO)C[C@H](C)[C@H](CN(C)S(=O)(=O)c2ccc(C)cc2)OCCCC[C@@H](C)O3)cc1	94.7*	19.4
Cc1noc(C)c1NC(=O)Nc1ccc2c(c1)CC(=O)N([C@H](C)CO)C[C@H](C)[C@H](CN(C)C(=O)Nc1ccccc1)O2	-9.8	-2.1
Cc1ccccc1S(=O)(=O)N[C@H]1CCN(Cc2cccc(OCCO)c2)C1	·	-10.7
SMILES	NOMO-1 viab	U2OS ROS induce
C[C@@H]1CN([C@H](C)CO)C(=O)c2cccc(NC(=O)Nc3ccc(F)cc3)c2O[C@@H]1CN(C)C(=O)Nc1cccc2ccccc12	56.3	5.6
COc1ccc(NC(=O)Nc2cccc3c2O[C@@H](CN(C)Cc2ccccc2)[C@@H](C)CN([C@@H](C)CO)C3=O)cc1	49.2	9.6
CC(=O)N1Cc2ccccc2C[C@]2(N=C(c3ccc(OCCCO)cc3)O[C@@H]2c2ccccc2)C1=O	·	33.8
C[C@H](CO)N1C[C@H](C)[C@H](CN(C)Cc2ccc(-c3ccccc3)cc2)Oc2ccc(NC(=O)Nc3ccc(C(F)(F)F)cc3)cc2CC1=O	126.3*	5.9
C[C@@H]1CN([C@H](C)CO)C(=O)Cc2cc(NC(=O)CCC(F)(F)F)ccc2O[C@H]1CN(C)Cc1ccc(Oc2ccccc2)cc1	93.8*	32.3
C[C@@H]1CN([C@@H](C)CO)C(=O)c2cc(NC(=O)Nc3ccc(C(F)(F)F)cc3)ccc2O[C@@H]1CN(C)C(=O)Nc1ccc2c(c1)OCO2	102.4*	49.6
CCOc1cccc(-c2nnc(SCC(=O)Nc3cccc(Cl)c3C)n2C)c1	24.7	-2.2
CCc1ccc(OCCCn2cc(/C=C3/C(=N)N4C=CSC4=NC3=O)c3ccccc32)cc1	54.0	32.4
Cc1ccc(S(=O)(=O)c2nc(SCC(=O)c3ccc(Cl)cc3)sc2Cl)cc1	32.6	·
C[C@H]1CN([C@@H](C)CO)C(=O)c2cc(NC(=O)Nc3ccc(C(F)(F)F)cc3)ccc2O[C@H]1CN(C)Cc1ccc(Cl)c(Cl)c1	106.9*	0.6
C[C@@H]1CN([C@H](C)CO)C(=O)c2cc(NS(=O)(=O)c3cccs3)ccc2O[C@@H]1CN(C)Cc1ccc(Oc2ccccc2)cc1	105.9*	22.2
O=C(CSc1nc2sc3c(c2c(=O)n1-c1ccccc1)CCCC3)Nc1ccccc1	29.5	·
O=C(O)CCCCCCC(=O)N/N=C/c1ccc(Br)o1	·	2.8
C[C@H]1CN([C@@H](C)CO)C(=O)c2cccc(NC(=O)Nc3ccc(C(F)(F)F)cc3)c2O[C@@H]1CN(C)C(=O)Nc1cccc2ccccc12	101.9*	9.2
C[C@@H]1CN([C@@H](C)CO)C(=O)c2cc(NC(=O)Nc3ccc(F)cc3)ccc2O[C@H]1CN(C)Cc1ccc(Cl)c(Cl)c1	124.6*	10.7
CCOc1ccc(CCNC(=O)Nc2ccc3snnc3c2)cc1	·	6.6
CO[C@@]12[C@H](COC(N)=O)C3=C(C(=O)C(C)=C(N)C3=O)N1C[C@@H]1N[C@@H]12	142.1*	-7.1
COc1ccc(Cl)cc1N(CC(=O)Nc1ccccc1C(F)(F)F)S(C)(=O)=O	-2.4	·
c1ccc(-c2ccc3ccccc3n2)nc1	104.2*	-1.6
Cc1ccc2nc(-c3cccnc3)cc(C(=O)Nc3ccc(CC(=O)O)cc3)c2c1	-30.4	-9.8
O=C(O)c1ccc(CSC2CCCCC2)cc1	·	-13.1
O=C(CSc1nnc(-c2ccccn2)n1-c1ccccc1)Nc1cc(C(F)(F)F)ccc1Cl	28.1	·
C=CCNC(=O)[C@@H]1[C@H]2C(=O)O[C@H](c3ccccc3)[C@H](c3ccccc3)N2[C@H](c2ccccc2OCCO)[C@@]12C(=O)Nc1ccc(C#CCCO)cc12	·	135.0*
COc1ccc(NC(=O)CC(=O)CSc2ccccc2)cc1	112.3*	5.6
